# Results as given in PubChem BioAssay AID2315 (National Center for Advancing Translational Sciences (NCATS), 2010).
# About 27,000 (9.3%) of roughly 290,000 compounds were called active. Only a selection was taken, and actives are over-represented in it overall. Unmarked numbers belong to inactive results. No stated cut-off is given here; in the data, active means inhibition mostly above about 28% (no sharp cut-off); inactive means mostly below about 43%.
# Assay: A qHTS for Small Molecule Inhibitors of Shiga Toxin; further: 0% is about no effect
# Conditions: Vero cells, Shiga toxin protein synthesis inhibition reporter; at 38.7 µM, active compounds read high
row,SMILES,inhibition
1,COc1ccc(CNC(=O)C(C)NCc2ccccc2Cl)cc1 (configuration not stated),-9.04%
2,CCOc1ccc(/C(O)=C2\C(=O)C(=O)N(c3ccc(OC)cc3)C2c2ccccc2[N+](=O)[O-])cc1 (configuration not stated),26.8% (active)
3,Cc1ccc(Cn2ccc(NC(=O)c3cc(C(C)C)on3)n2)cc1,84.3% (active)
4,O=C(NCCc1ccccn1)c1nc(Cn2cc([N+](=O)[O-])cn2)no1,-5.12%
5,COc1ccc(CSc2nnnn2-c2ccc(C(=O)O)cc2)cc1,-2.72%
6,Cc1nn(CC(=O)NCCc2ccccc2)c(=O)c2cc3occc3n12,-3%
7,CC1(C)C(C=C(Cl)Cl)C1C(=O)NC(O)C(=O)c1ccccc1 (configuration not stated),-9.33%
8,CC(C)NS(=O)(=O)c1ccc(OCC(=O)NC2CCCCCC2)cc1,-16.9%
9,Cc1cnc(CN(C)C(=O)C2CCC(=O)N(CCc3cccc(F)c3)C2)[nH]1 (configuration not stated),-1.92%
10,O=C(Nc1nc(-c2cccnc2)cs1)c1ccccc1F,166% (active)
11,CCC(C(=O)OC)n1cnc2c(oc3ccccc32)c1=O (configuration not stated),27.3%
12,CC(=O)c1sc(NC(=O)C2=NN(c3ccccc3)C(=O)CC2)nc1C,21.6%
13,CC(=O)O[C@H]1c2ccccc2-c2ccccc2[C@@H]1OC(C)=O,-4.45%
14,O=Cc1ccc(Oc2cccc(C(F)(F)F)c2)nc1,12.2%
15,Cc1ccc(C(=O)NC(=S)NCCN2CCOCC2)cc1,57.3% (active)
16,Cc1cc(NC(=O)CCC(=O)N(CC(=O)NC2CCCC2)c2ccc(F)cc2)no1,29.9%
17,O=C(N/N=C/c1ccc([N+](=O)[O-])cc1)C(=O)N1CCCC1,19%
18,Cc1cc(=O)n2[nH]c(-c3cccc(Cl)c3)cc2n1,39.8%
19,C=C1CCN(C(CC(C)C)C(=O)NCc2cc(OC)c(OC)c(OC)c2)S(=O)(=O)c2ccccc21 (configuration not stated),-0.34%
20,COc1ccc(-c2cc(C(=O)N3CCN(c4ccc(F)cc4)CC3)no2)cc1,11.7%
21,Cc1ccc(Cn2cc(C(=O)NN)c(=O)c3ccc(F)cc32)cc1,-5.32%

row,SMILES,inhibition
1,COc1ccc(CCNC(=O)NS(=O)(=O)c2ccc(C)cc2)cc1OC,4.27%
2,CCOC(=O)c1ccc(NC(=O)CNC(=O)c2ccco2)cc1,-21.4%
3,Cn1c(CNc2nc(-c3ccccc3)cs2)nnc1SCC(=O)c1ccccc1,-0.789%
4,Cc1cc(Nc2ccc(C(=O)N3CCCCC3)cc2)c2cccc(C)c2n1,-5.1%
5,COc1ccc(NC(=O)C2COc3ccccc3O2)cc1 (configuration not stated),70.7% (active)
6,CSCCC(NS(=O)(=O)c1ccc(C)cc1)C(=O)NCCc1c[nH]c2ccccc12 (configuration not stated),-5.02%
7,COc1cc(OC)c(C(=O)NC2CCCCCC2)cc1OC,-10.7%
8,CC(C)Nc1ccc(-n2nc3ccccc3[n+]2[O-])cc1,38.2% (active)
9,Cc1cccc(-c2nc3ccc(C(=O)NCCN4CCN(C)CC4)cc3nc2-c2cccc(C)c2)c1,-22.4%
10,Cc1nnc(SCC(=O)Nc2ccc(S(=O)(=O)Nc3ccc(Cl)nn3)cc2)s1,-5.8%
11,COCc1cc(=O)oc2cc(NS(=O)(=O)c3ccc(C)cc3)ccc12,7.5%
12,Oc1ccc(N=Nc2nccs2)c(O)c1,58.3% (active)
13,CC(=O)Nc1c2c(nn1-c1cccc(C)c1)CSC2,-5.43%
14,COC(=O)c1ccc(/C=N/N2C(C)CCCC2C)cc1 (configuration not stated),66.3% (active)
15,CN(c1ccccc1)c1ccc(/C=c2\s/c(=C(/C#N)C(=O)C(C)(C)C)n(Cc3ccco3)c2=O)cc1,-15.7%
16,CC(=O)Oc1cccc(N2C(=O)CC(Nc3ccc(N4CCOCC4)cc3)C2=O)c1 (configuration not stated),58.2% (active)
17,O=C(CNC(=O)OCc1ccccc1)NC1CCCCNC1=O (configuration not stated),-7.21%
18,O=S(=O)(c1ccccc1)c1nc(Cc2ccccc2)oc1N1CCOCC1,-8%
19,O=C(N/N=C/c1ccc2c(c1)OCO2)C(=O)N1CCCC1,76.5% (active)
20,O=S(=O)(c1ccc(F)cc1)N1CCN=C1SCc1cccc(F)c1,-6%
21,Cn1c(=O)oc2cc(S(=O)(=O)NCCC(=O)NCc3ccccc3Cl)ccc21,-2.59%

row,SMILES,inhibition
1,Cc1ccc(NC(=O)c2c(NC(=O)CCC(=O)O)sc3c2CCCCC3)cc1,42.9% (active)
2,COc1ccccc1OCC(=O)OCn1c(SC)nnc(C)c1=O,5.34%
3,Cc1ccc(OCCCC(=O)NC(C)c2ccccc2)c(C)c1 (configuration not stated),7.36%
4,CCCC(=O)N1CCN(c2nnc(-c3ccc(C)cc3)c3ccccc23)CC1,-11.9%
5,O=S(=O)(Nc1ccccc1)c1ccc(NS(=O)(=O)c2cccs2)cc1,-2.44%
6,CCOc1ccc(N2CC(C(=O)NCc3ccccn3)CC2=O)cc1 (configuration not stated),-7.37%
7,COc1ccc(-c2nc3n(c2Br)CCC3)cc1,87.2% (active)
8,CC(C)=CCCC(C)CN1CCC(n2nccc2NC(=O)c2ccccc2)CC1 (configuration not stated),-5.43%
9,CC(C)Oc1ccc(/C=C(\NC(=O)/C=C/c2ccco2)C(=O)NCCc2nc3ccccc3[nH]2)cc1,14.2%
10,O=C(CNC(=O)COc1ccccc1)NCCc1ccccn1,-6.4%
11,Cn1c(CCCOc2ccc(Cl)cc2Cl)n[nH]c1=S,57.3% (active)
12,CC(C)Cc1nnc(NC(=O)CN2C(=O)NC3(CCCCC3)C2=O)s1,-8.2%
13,Nc1ccc(N=Nc2ccccc2Cl)c(N)n1,105% (active)
14,COc1ccc(C(CNC(=O)COc2ccccc2OC)N2CCCCC2)cc1 (configuration not stated),-20.7%
15,COC(=O)c1cccc(NS(C)(=O)=O)c1,7.52%
16,COc1ccc(CNC(=O)C(NS(=O)(=O)c2cccc3nsnc23)C(C)C)cc1 (configuration not stated),-7.36%
17,CC1=NN(C(N)=S)C(=O)C1N=Nc1cc(Cl)ccc1Cl (configuration not stated),-1.92%
18,Cc1ccc(NC(=O)CSc2nn3c(=O)c(C)nnc3s2)cc1Cl,7.47%
19,Cc1cccc(NC(=O)c2ccc3c(=O)n(CC4CCCO4)c(=S)[nH]c3c2)c1 (configuration not stated),-1%
20,COc1ccc(C2Nc3ccccc3C(=O)N2Cc2ccccc2)cc1Cn1nnc2ccccc21 (configuration not stated),-22.2%
